Assay [1] in a line: qHTS assay to identify small molecule agonists of H2AX (AID 1224845; active means well fitted activation curve with a large enough effect in the signal ratio in the repeat runs, not every such curve was filed as active; the % refers to the signal ratio). The gist of the method:
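Wild-type CHO-K1 cells, plated overnight, exposed 3hr at 37C to 15 concentrations (0.76% DMSO final). Lysed, then HTRF anti-pH2AX (S139) cryptate and anti-H2AX-d2 antibodies, 24 hr room temperature; 665/620 nm emission read.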

Assay [2] in a line: qHTS assay to identify small molecule agonists of the hypoxia (HIF-1) signaling pathway (AID 1224846; active means well fitted activation curve with a large enough effect in the signal ratio in the repeat runs, not every such curve was filed as active; the % refers to the signal ratio). The gist of the method:
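Measured by blue/green FRET after loading CCF4-AM: beta-lactamase expressed from a hypoxia response element in ME-180 cells. Test agents were delivered in DMSO and left 17 hrs; cells had been plated 5 hrs earlier in low-serum (0.5% dialyzed FBS) medium.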
A general note: qHTS replaces the single test concentration by a dilution series.

Assay [3] in a line: qHTS assay to identify small molecule agonists of H2AX - cell viability counter screen (AID 1224847; calls by dose curve; further: top concentration of the series differs between compounds; nearly all actives have a fitted effect of over 30% in size). The gist of the method:
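We seed wild-type CHO-K1 cells overnight, treat them for 3 hr at 37C with compounds in 15-concentration series, and quantify remaining viability by CellTiter-Glo luminescence.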

A short description of assay [4]: qHTS RealTime-Glo MT Cell Viability Assay in HepG2 cells - 24 hour (AID 1224867). Further: nearly all actives have a fitted effect of over 50% in size. The gist of the method: (§1)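 HepG2 suspension premixed with RealTime-Glo reagents is plated at 600 cells per well and left 5 h at 37 C/5% CO2. Compounds in DMSO then go in, and bioluminescence reflecting viable cell number is recorded over 40 h.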
Assay [5] is described as follows: A CellTox Green Cytotoxicity Assay to monitor cytotoxicity in HEK293 cells - 0 hour (AID 1224869). Further: nearly all actives have a fitted effect of over 50% in size. The gist of the method:
(§2)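 Each value comes from one timepoint of a single continuous run in which HEK293 cells with CellTox Green were exposed to compound for up to 40 h at 37 C, dye fluorescence rising with cell death.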

Assay [6] in a line: qHTS RealTime-Glo MT Cell Viability Assay in HepG2 cells - 8 hour (AID 1224873). Further: nearly all actives have a fitted effect of over 55% in size. The gist of the method: (§3)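 HepG2 cells (600/well) mixed with RealTime-Glo MT reagent, settled 5 h at 37 C/5% CO2 before compound addition. Nonlytic NanoLuc luminescence from viable-cell prosubstrate reduction read repeatedly during 40 h treatment at 37 C.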
A short description of assay [7]: A CellTox Green Cytotoxicity Assay to monitor cytotoxicity in HEK293 cells - 24 hour (AID 1224875). Further: series mostly up to about 77 µM; nearly all actives have a fitted effect of over 45% in size. The gist of the method:
as §2

Assay [8] in a line: A CellTox Green Cytotoxicity Assay to monitor cytotoxicity in HepG2 cells - 16 hour (AID 1224876). Further: nearly all actives have a fitted effect of over 45% in size. Further: potency means the concentration at half of the fitted maximal effect. The gist of the method:
(§4)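 Continuous culture of HepG2 cells with a membrane-impermeant DNA dye; rising fluorescence marks dead cells. Compound exposure lasted up to 40 h at 37 C, with reads every 8 h from 0 h.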

The nature of assay [9]: A CellTox Green Cytotoxicity Assay to monitor cytotoxicity in HepG2 cells - 24 hour (AID 1224878). Further: nearly all actives have a fitted effect of over 45% in size. Further: potency means the concentration at half of the fitted maximal effect. The gist of the method: as §4
Assay [10] is described as follows: A CellTox Green Cytotoxicity Assay to monitor cytotoxicity in HEK293 cells - 32 hour (AID 1224881). Further: nearly all actives have a fitted effect of over 40% in size. The gist of the method: as §2
Assay [11] in a line: qHTS RealTime-Glo MT Cell Viability Assay in HEK293 cells - 32 hour (AID 1224868). Further: top concentration of the series differs between compounds; nearly all actives have a fitted effect of over 50% in size. The gist of the method: (§5)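 Reads taken at 0, 8, 16, 24, 32 and 40 h from the same wells. HEK293 cells (600/well) carried RealTime-Glo reagents from seeding, with compound added after a 5 h settle at 37 C.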
Assay [12] in a line: A CellTox Green Cytotoxicity Assay to monitor cytotoxicity in HEK293 cells - 40 hour (AID 1224871). Further: nearly all actives have a fitted effect of over 45% in size. The gist of the method:
as §2

Assay [13] in a line: qHTS RealTime-Glo MT Cell Viability Assay in HEK293 cells - 16 hour (AID 1224872). Further: top concentration of the series differs between compounds; nearly all actives have a fitted effect of over 50% in size. The gist of the method:
as §5

Assay [14] can be described thus: qHTS RealTime-Glo MT Cell Viability Assay in HEK293 cells - 40 hour (AID 1224874). Further: nearly all actives have a fitted effect of over 50% in size. The following applies: RealTime-Glo luminescence; max response: hits give low values. The gist of the method: (§6)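 qHTS format; HEK293 cells with NanoLuc/prosubstrate reagent, 37 C/5% CO2 for 5 h pre-dosing; compounds 23 nL in DMSO; luminescence at each time point reflects viable cells.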

A short description of assay [15]: qHTS RealTime-Glo MT Cell Viability Assay in HepG2 cells - 32 hour (AID 1224877). Further: nearly all actives have a fitted effect of over 55% in size. The gist of the method: as §1
A short description of assay [16]: A CellTox Green Cytotoxicity Assay to monitor cytotoxicity in HepG2 cells - 40 hour (AID 1224879). Further: nearly all actives have a fitted effect of over 40% in size. Further: potency means the concentration at half of the fitted maximal effect. The gist of the method:
as §4

Assay [17] is described as follows: qHTS RealTime-Glo MT Cell Viability Assay in HEK293 cells - 0 hour (AID 1224880). The gist of the method:
as §6

The nature of assay [18]: qHTS RealTime-Glo MT Cell Viability Assay in HepG2 cells - 40 hour (AID 1224870). Further: nearly all actives have a fitted effect of over 50% in size. The gist of the method:
as §3

Unmarked numbers belong to inactive results. Inconclusive results are not listed. Active and inactive are the calls of the source. Unless noted, the call rests on the fitted dose curve; in most records, active means well fitted curve in the direction sought with a large enough effect in the repeat runs; inconclusive means weak or mixed curves; inactive means no such curve, though single readings can be large; an effect the other way counts as inactive or inconclusive.
On the % scale 0 is the no-effect control and ±100 the full control effect.

As to `CC(C)(C)c1cc([N+](=O)[O-])cc([N+](=O)[O-])c1O`, the Potency result in [1], in assay [3], in [4], in [5], in assay [6] and in assay [7] was “inactive” throughout. The Potency result in [8], in [9] and in assay [10] was “inactive” each time. Moreover, the outcome in [2] was inactive.
On to `ClCc1ccccc1`, for which the Potency result in [1], in assay [3], in assay [4], in assay [11], in assay [5] and in [12] was “inactive” each time. In addition, the Potency result in assay [13], in assay [6], in [7], in assay [8], in assay [15] and in [9] was “inactive” each time. Also, the Potency entry in assay [16] and in assay [10] was “inactive” throughout. Further, the call in assay [2] was inactive. In addition, the max response in [14] is 2.64%.
Turning to `Cc1cc(=O)[nH]o1`, the Potency entry in assay [1], in [3], in assay [4], in [11], in assay [5] and in [13] was “inactive” throughout. Also, the Potency entry in assay [6], in assay [7], in assay [8], in assay [15], in assay [9] and in [16] was “inactive” each time. Besides, the Potency result in assay [17] and in assay [10] was “inactive” throughout. Further, in assay [2], the result was inactive. Moreover, in assay [14], the max response is 2.1%.
`Cc1ccc(-c2c(Cl)nc(C#N)n2S(=O)(=O)N(C)C)cc1`: the Potency entry in assay [1], in assay [3], in [4], in assay [5], in assay [18] and in assay [12] was “inactive” each time. The Potency result in assay [13], in assay [6], in assay [7], in [8], in [15] and in assay [9] was “inactive” each time. The Potency entry in [16] and in assay [17] was “inactive” in each case. Further, the compound was classed as inactive in [2].
Turning to `CN1[C@@H]2CC[C@H]1CC(OC(=O)c1cc(Cl)cc(Cl)c1)C2` (some centres undefined), the Potency result in [1], in [3], in assay [5], in assay [12], in assay [13] and in assay [6] was “inactive” in each case. The Potency result in assay [7], in assay [17] and in assay [10] was “inactive” each time. Besides, the compound was classed as inactive in assay [2]. In addition, the Potency in [8] is 21.3 µM (active); in [9], 23.9 µM (active); in assay [16], 23.9 µM (active).
Take `CCC(Br)(CC)C(=O)NC(N)=O`: the Potency result in [1], in assay [3], in assay [4], in assay [11], in [5] and in [12] was “inactive” throughout. For the same compound, the Potency result in assay [13], in [6], in assay [7], in assay [8], in assay [15] and in assay [9] was “inactive” each time. Moreover, the Potency result in [16] and in [10] was “inactive” each time. Further, the outcome in [2] was inactive.
As for `Clc1cccc2ccccc12`, the Potency result in assay [1], in [3], in assay [4], in assay [11], in [5] and in assay [18] was “inactive” in each case. In addition, the Potency result in assay [13], in [6], in [8], in assay [15], in [9] and in assay [16] was “inactive” each time. Moreover, in assay [2], the compound was called inactive.
Regarding `O=Cc1ccc2c(c1)OCO2`, the Potency entry in [1], in assay [3], in [4], in [11], in [5] and in assay [12] was “inactive” in each case. Further, the Potency entry in assay [13], in assay [6], in assay [7], in assay [8], in [15] and in assay [9] was “inactive” each time. Moreover, the Potency entry in assay [16] and in [17] was “inactive” throughout. Further, the result in assay [2] was inactive. The max response in [14] is 0.0881%.
